This is a sample that favours compounds with a hit; in the whole collection about 19% have one here.
IL1B secr inh: inflammasome signaling inhibition, IL-1 beta readout | 360,000 tested, 4.7% active | activity change, % at 57.5 µM | THP-1 LPS/ATP IL-1B secretion, AlphaLISA, 16 h; hits give low values; in the data active = activity change below about -50%; inconclusive = mostly about -30% to -49%
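THP-1 cells pretreated 1 hr with compounds (up to 57.5 uM final), then stimulated with LPS (250 ng/mL final) plus ATP (1.25 mM final); secreted IL-1B measured by AlphaLISA after 16 hr, decreased signal indicating inhibition.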
HT1080 IDH1KD tx: kills HT-1080 cells with IDH1 knockdown; Potency, µM (top dose mostly 46.1 µM), most hits filed as cytotoxic; 360,000 tested, 2% active; AID 686971; HT-1080 IDH1 knockdown viability, ATP luminescence, 48 h
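Using the IDH1-knockdown HT-1080 line run in the same batch and compound series as the NT line, viability after 48 h at 37 °C was determined by CellTiter-Glo luminescence and expressed as % activity.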
HT1080NT lethal: kills 2HG-producing HT-1080-NT fibrosarcoma cells | Potency, µM (highest dose often 46.1 µM), hits mostly cytotoxic | HT-1080-NT fibrosarcoma viability, CellTiter-Glo ATP luminescence, 48 h | 360,000 tested, 1.6% active;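 also: NT is the 2HG producing partner of a matched IDH1 knockdown line; nearly all actives have a fitted effect of over 55% in size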
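HT-1080-NT fibrosarcoma cells (2HG-overproducing), 750 cells/well in RPMI with 5% FBS, dosed after 2 h and incubated 48 h at 37C. CellTiter-Glo luminescence normalized to DMSO and no-cell wells; concentration-response curves fitted and classed.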
ELG1 DNA repair: blocks ELG1-dependent DNA repair in HEK293T cells; HEK293T ELG1-luciferase reporter, luminescence, 16 h; DNA damage induced by 5-fluorouridine; Potency, µM (highest dose often 46.1 µM), most hits filed as inhibitors; 330,000 tested, 2.3% active; AID 504467; also: nearly all actives have a fitted effect of over 55% in size
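In this reporter screen, reduction of luminescence relative to DMSO vehicle indicated activity. Compounds and 5-fluorouridine were added together to 2,000 cells per well, incubated for 16 hr at 37 °C, then developed with ONE-Glo.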
TDP1 cell CPT: growth inhibition of DT40 Tdp1-/-;hTDP1 cells with camptothecin (screen for TDP1 inhibitors) | 420,000 tested, 12% active | chicken DT40 Tdp1-/-;hTDP1 cells + 20 nM CPT, ATP luminescence, 48 h | AID 686979 | Potency, µM (doses to about 46.2 µM), most hits filed as inhibitors; also: nearly all actives have a fitted effect of over 55% in size
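Chicken DT40 Tdp1-/- cells stably complemented with human TDP1 were seeded at 400 cells/well in medium containing 20 nM camptothecin, exposed to pin-transferred compounds, and grown at 37 °C for at least 48 hr. Viability was read as ATP luminescence.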
DT40 TDP1 no CPT: qHTS for Inhibitors of human tyrosyl-DNA phosphodiesterase 1 (TDP1): qHTS in cells in absence of CPT; 420,000 tested, 15% active; Potency, µM (doses to about 46.2 µM), hits mostly inhibitors; DT40 Tdp1-/- hTDP1 cells, no CPT, ATP luminescence, 48 h; also: nearly all actives have a fitted effect of over 55% in size
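Seeded 400 DT40-hTDP1 cells/well (vehicle DMSO, no 20 nM CPT); pinned compounds; ≥48 hr at 37 °C; CellTiter-Glo luminescence as viability measure.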
Hits are given with their value; - = inactive; ? = inconclusive; . = no result given; ! = not confirmed by another sample. Unless noted, calls follow the shape of the dose curve; as a rule, active = well fitted curve in the direction sought with a large enough effect; inconclusive = small, poorly fitted or top-dose-only effect, or another doubt; inactive = no such curve, though single readings can be large; an effect the other way counts as inactive or inconclusive.

SMILES	IL1B secr inh	HT1080 IDH1KD tx	HT1080NT lethal	ELG1 DNA repair	TDP1 cell CPT	DT40 TDP1 no CPT
CC(=O)Nc1ccc(S(=O)(=O)NC2(C(F)(F)F)C(=O)Nc3c2c(=O)[nH]c(=O)n3-c2ccc(C)c(C)c2)cc1 (stereo not drawn)	.	.	.	.	-	-
COc1cc(OC)cc(-c2c(C#Cc3ccsc3)c3cc(-c4cc(OC)c(OC)c(OC)c4)ccc3n2C)c1	-	-	-	-	-	-
CC(=O)N1CCN(C(=O)CC2OC(=O)c3ccccc32)CC1 (stereo not drawn)	-	-	-	-	8.2µM	11.6µM
Cn1c2c(c(=O)n(C)c1=O)C(c1ccccc1Cl)C(C#N)=C(N)O2 (stereo not drawn)	-	-	-	-	-	-
CCOC(=O)c1sc(NC(=O)CN2C(=O)C3CC=CCC3C2=O)nc1C (stereo not drawn)	-	-	-	-	-	-
Cc1ccc(CN2C(=O)C(C)Nc3ncnc(N4CCOCC4)c32)cc1 (stereo not drawn)	-	-	-	-	-	?
Cc1ccc(NC(=O)c2ccc(COc3ccccc3)o2)nc1	-	-	-	?	-	-
COC(=O)c1ccccc1NC(=O)CSc1nc2ccccc2nc1Cc1ccc(F)cc1	.	.	.	.	-	-
COc1ccc(OC)c(NC(=O)c2nnn(Cc3ccc(Br)cc3F)c2N)c1	-	-	-	21µM	8.2µM	18µM
CCOC(=O)N1CCC(NC(=O)c2cc3c(-c4ccccc4F)nn(C)c3s2)CC1	-	-	-	13µM	13µM	8.2µM
CN(C)CCNC(=O)c1ccc(Cl)s1	-	-	-	?	-	-
CCOC(=O)C(NC(=O)NCc1ccccc1OC)(OCC)C(F)(F)F (stereo not drawn)	-	-	-	?	-	-
N=C1SCC(=O)N1c1ccccc1Cl	-	-	-	-	-	-
O=C(CSc1nc(-c2ccccc2)cc(C(F)(F)F)n1)NCc1ccco1	-	-	-	-	?	?
CS(=O)(=O)N1CCC[C@@]2(CCN(c3ccccc3)C2)C1	.	.	.	.	-	?
CC(C)c1ccc(NC(=O)COC(=O)c2cc(=O)[nH]c3ccccc23)cc1	-	-	-	?	-	-
CN(C)S(=O)(=O)c1cccc(NC(=O)COc2ccc(C(=O)c3ccccc3)cc2)c1	-	?	?	13µM	18.4µM	16.4µM
O=C(NC1CCCCC1)c1nc(-c2c(F)cccc2F)oc1-c1ccccc1	-	-	-	.	23µM	26µM
CC1CCN(CCCNC(=O)c2cc(Sc3ccc(F)cc3)nc3ccccc23)CC1	.	.	.	.	23µM	?
COC(=O)c1ccc(=O)c2nc3/c(=C/O)c(O)cc(=O)c3[nH]c12	-	-	-	?	20.6µM	?
CCOC(=O)CNc1nc(C#N)nc(N2CCOCC2)n1	-89.7	-	-	-	12.6µM!	?
O=C1CC/C=C\C[C@@H](CC(=O)N(CCO)Cc2ccccc2)C(=O)N[C@H](Cc2c[nH]c3ccccc23)CO1	-	-	?	-	16.4µM	?
COC(=O)c1ccccc1NS(=O)(=O)c1ccc(Cl)nc1	-	-	-	-	-	-
O=C1CCCC/C=C\C[C@H](CC(=O)N(CCO)Cc2ccccc2)C(=O)N[C@@H](Cc2ccccc2)CO1	-	-	-	-	?	?
O=C(NCc1ccccc1)c1ccc(CSc2nc3cccnc3n2Cc2cccc(F)c2)cc1	.	.	.	.	13µM	10µM
SMILES	IL1B secr inh	HT1080 IDH1KD tx	HT1080NT lethal	ELG1 DNA repair	TDP1 cell CPT	DT40 TDP1 no CPT
COc1cccc(NC(=O)CSc2nc3c(oc4ccccc43)c(=O)n2Cc2ccco2)c1	.	.	.	.	9.2µM	9.2µM
CCc1cccc2c(=O)c(C(=O)N3CCCCCC3)c[nH]c12	-	-	-	-	-	-
CC(Sc1nnc(CC(=O)Nc2ccccc2F)n1C)C(=O)Nc1nccs1 (stereo not drawn)	-	-	-	-	-	-
CN(CC(=O)O)c1ccc(/C=C/c2ccnc3ccccc23)cc1	.	.	.	.	11.2µM	20µM
CN(C)c1ccc(-c2nc3ccccc3n2C)cc1	-66	11µM	?	?	13µM	13µM
CCn1cc(CNC(=O)c2cc(-c3ccc(C)c(C)c3)nc3ccccc23)c(C)n1	.	.	.	.	15µM	16µM
COc1ccc(C(=O)OCC(=O)Nc2sccc2C(N)=O)cc1[N+](=O)[O-]	-	?	-	-	-	-
COc1cccc(Nc2nc(-c3ccccc3)nc3ccccc23)c1	-73	?	?	?	23µM	?
O=C(Cn1cnc2c(nnn2Cc2ccc(F)cc2)c1=O)OCc1ccccc1	-	-	-	?	?	-
Nc1nc2[nH]c(=S)[nH]c2c(=O)[nH]1	.	.	.	.	-	-
COc1ccc(OC)c(NC(=O)CCN2CCCC(C)C2)c1 (stereo not drawn)	-	-	-	-	-	-
CCC1=C([N+](=O)[O-])C(c2ccc3c(c2)OCO3)NC(=O)N1 (stereo not drawn)	-	-	-	-	-	-
COc1cc(OC)cc(-c2nnc(NC(=O)CCS(=O)(=O)c3ccc(C)cc3)o2)c1	-	-	-	-	?	?
COc1ccccc1N(CC(=O)NCCSc1ccccc1)S(=O)(=O)c1ccccc1	-	-	-	.	?	18µM
CCCCC(=O)Nc1nnc(SCC(=O)NC2CCCC2)s1	-	-	-	-	-	-
CCOC(=O)C1CCCN(Cc2nc(N)nc(Nc3ccc(Cl)cc3)n2)C1 (stereo not drawn)	-	-	-	?	?	16.4µM
COc1ccc(CCNCC(O)Cn2c3ccccc3c3ccccc32)cc1OC (stereo not drawn)	-54.9	23.1µM	-	-	13µM	11.6µM
Cc1n[nH]c(C)c1N1C(=O)c2cccc3c(N4CCCCCC4)ccc(c23)C1=O	-	-	-	?	?	23µM
COc1cccc(-c2nc(-c3cccc(C)c3)nc3cc(Cl)ccc23)c1	-	-	-	.	-	-
OCCN(CCO)c1nc(-c2ccccc2)nc2c1oc1ccccc12	-	-	-	23.1µM	16.4µM	?
O=C(NCC(c1cccs1)N1CCOCC1)c1cnc(Cl)c(Cl)c1 (stereo not drawn)	-98.5	-	?	-	?	?
O=[N+]([O-])c1ccc(O)c(-c2cc(C(F)(F)F)nc(-c3ccccc3)n2)c1	-62	-	2.3µM	?	0.58µM	0.65µM
O=C1N/C(=C/c2ccc(N3CCOCC3)o2)C(=O)N1c1ccccc1	-103.7	-	?	?	11.6µM	9.2µM
CCc1nc2ccc(C(=O)NCCOc3ccc(OC)cc3)cn2c1N(CC)Cc1ccc(OC)c(OC)c1	?	-	-	.	21µM	21µM
CN(C)CCCNc1c2c(nc3cc(-c4cccc(F)c4)nn13)CCC2	-	-	-	-	-	-
COc1ccc(OCC(=O)Nc2ccc(S(=O)(=O)N(C)c3ccccc3)cc2)cc1	-	-	-	-	-	-

Compound activity deposited in PubChem by National Center for Advancing Translational Sciences (NCATS).
